Reference: PubChem BioAssay (Tox21)
Active and inactive are the calls of the source. Calls follow the shape of the dose curve; as a rule, active = well fitted curve in the direction sought with a large enough effect in the repeat runs; inconclusive = weak or mixed curves; inactive = flat fitted curve, though single readings scatter.

experiment: qHTS assay to test for compound auto fluorescence at 460 nm (blue) in HEK293 cell free culture (AID 720681); conditions: cell-free medium, autofluorescence 405/460 nm (blue); series mostly up to 91.3 µM
Description: U.S. Tox21 Program National Center for Advancing Translational Sciences [NCATS] NIH Chemical Genomics Center [NCGC] U.S. Environmental Protection Agency [EPA] National Institutes of Environmental Health Sciences [NIEHS] National Toxicology Program [NTP] U.S. Food and Drug Administration [FDA] Tox21 Assay Overview: Compound auto fluorescence often interferes with screening of the compound library against various biological targets and signaling pathways. Some of these compounds may have fluorophoric properties. Such properties may interfere with the assay outputs resulting in false positives and/or negatives. To decrease such complications and ensure the compound activities are relevant in terms of biological response, the Tox21 10K compound library was screened for auto fluorescence. From the fluorophores used as reporter signals in our screening assays, the auto fluorescence equivalencies of compounds against three fluorophores have been evaluated: Triamterene, Fluorescein and Rose Bengal sodium for blue, green and red fluorescence, respectively. The fluorescence intensities were measured using Excitation/Emission wavelengths at 405/460nm, 485/535nm and 540/590nm for blue, green and red labels, respectively. This assay includes the blue fluorescence data.
Tox21 Assay Protocol Summary: 5 uL of culture medium (DMEM containing 10% FBS) per well was dispensed into black wall/clear bottom 1536-well plates using a Multidrop Combi Dispenser (ThermoFisher Scientific, Waltham, MA). After 23 nL compound or DMSO vehicle was transferred into assay plate by a pintool work station (Kalypsys, San Diego, CA), fluorescence intensities in the assay plates were measured by an Envision (PerkinElmer, Shelton, CT) plate reader using three labels for measuring blue, green and red fluorescence at […] 460, 535 and 590nm respectively.

Row | SMILES | outcome
1 | CC1(C)OC[C@@H]2O[C@@]3(C(=O)O)OC(C)(C)O[C@H]3[C@@H]2O1 | inactive
2 | C=C(C)C(=O)OCC(C)C | inactive
3 | CCCCCCC=O | inactive
4 | CCNC(=S)NCC | inactive
5 | O=S(=O)(O)c1ccc(N=Nc2c(O)ccc3cc(S(=O)(=O)O)ccc23)cc1 | inactive
6 | C=C(C)CNCC | inactive
7 | COc1ccc(OC)cc1 | inactive
8 | CN(C)c1ccc(Cc2ccc(N(C)C)cc2)cc1 | inactive
9 | CNC(=S)N(C)C | inactive
10 | Cc1ccc(S(=O)(=O)N=C=O)cc1 | inactive
11 | N[C@H](Cc1c[nH]c2ccccc12)C(=O)O | inactive
12 | COCCOC(=O)c1ccccc1C(=O)OCCOC | inactive
13 | CC(=O)c1ccc(O)cc1 | inactive
14 | COCCCN | inactive
15 | CCCCCC(=O)O | inactive
16 | Cc1ccc2ncccc2c1 | inactive
17 | Nc1nc(N)nc(-c2ccccc2)n1 | inactive
18 | C=CC(=O)OCCC(=O)O | inactive
19 | CCCCCCCCCCCCCCCCO | inactive
20 | OCc1cccc(Oc2ccccc2)c1 | inactive

Row | SMILES | outcome
21 | COc1ccc(N)c(C)c1 | inactive
22 | O=c1[nH]cnc2[nH]ncc12 | inactive
23 | CCOC(=O)n1ccn(C)c1=S | inactive
24 | COC(=O)CCCC(=O)OC | inactive
25 | O=S(=O)(O)c1ccccc1 | inactive
26 | NCCCCCCN | inactive
27 | CC(C)CCCCCCCOC(=O)CCCCC(=O)OCCCCCCCC(C)C | inactive
28 | NC(=S)NNC(N)=S | inactive
29 | O=C1CCCC1 | inactive
30 | CCCCOC(=O)c1ccc(N)cc1 | inactive
31 | c1ccc2c(c1)Cc1ccccc1-2 | inactive
32 | CC(=O)OCc1ccco1 | inactive
33 | COc1ccccc1OCC(O)CO (stereo not given) | inactive
34 | O=C(O)c1ccc(C(=O)O)c(C(=O)O)c1 | inactive
35 | CC(C)OP(=O)(CP(=O)(OC(C)C)OC(C)C)OC(C)C | inactive
36 | C=CCCCCCCCCC(=O)O | inactive
37 | CN(C)CCOC(=O)COc1ccc(Cl)cc1 | inactive
38 | CC(=O)OCCOC(C)=O | inactive
39 | CC(C)=CCl | inactive
40 | C=CC[N+](C)(C)CC=C | inactive
